Drawing on PubChem BioAssay, this text covers z-score and composite z-score for nine molecules.

Activity calls are given as the source filed them. Unless noted, the rule behind the calls is not given here.

Test [1] in a line: A549 cell viability effects, profiling panel, calcein-AM fluorescence, 48 h, basal (AID 1162). Note: test concentration not given here. Particulars: higher = more signal.
The nature of test [2]: adipocyte viability effects, profiling panel, cell-based, 3T3-L1 adipocytes, calcein-AM fluorescence, 48 h, basal (AID 1163). Note: test concentration not given here. As to conditions: 3T3-L1 adipocytes viability, higher = more signal.
The nature of test [3]: HepG2 cell viability effects, profiling panel, calcein-AM fluorescence, 48 h, basal (AID 1164). Note: test concentration not given here. Particulars: higher = more signal.
Test [4] is described as follows: MM1S cell viability effects, profiling panel, calcein-AM fluorescence, 48 h, basal (AID 1165).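 Note: viability of MM1S multiple myeloma cells under basal unstimulated conditions; test concentration not given here.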 Particulars: higher = more signal.
Test [5] can be described thus: basal RPMI8226 viability, no added stimulus, profiling panel, cell-based, calcein-AM fluorescence, 48 h, PK04 Diversity Set (AID 1166).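 Note: cells grown under basal conditions without added stimulus; test concentration not given here.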 As to conditions: RPMI8226 myeloma viability, higher = more signal.
The nature of test [6]: basal HepG2 mitochondrial membrane potential changes, profiling panel, cell-based, JC-1 fluorescence, 24 h, 100 nL compound (AID 1167). Note: test concentration not given here. Particulars: higher = more signal.
Test [7] can be described thus: basal 3T3-L1 adipocyte mitochondrial potential changes, profiling panel, cell-based, JC-1 fluorescence, 3T3-L1 adipocytes, 24 h, 100 nL compound (AID 1168). Note: test concentration not given here. Particulars: JC-1 mitochondrial fluorescence, higher = more signal, called active from +8 up or from −8 down.
Test [8] in a line: basal RPMI8226 mitochondrial membrane potential changes, profiling panel, cell-based, JC-1 fluorescence, 24 h, 100 nL compound (AID 1169). Note: test concentration not given here. Particulars: RPMI8226 myeloma, JC-1 mitochondrial potential fluorescence, higher = more signal.
Test [9] is described as follows: basal MM1S mitochondrial membrane potential changes, profiling panel, cell-based, JC-1 fluorescence, 24 h, 100 nL compound (AID 1170). Note: test concentration not given here. As to conditions: higher = more signal.
Test [10] can be described thus: A549 lung cancer cell viability effects, profiling panel, resazurin fluorescence, 24 h, PK04 Diversity Set (AID 1171). Note: test concentration not given here. As to conditions: higher = more signal, called active from +8 up or from −8 down. (The colour change of resazurin is a common sign of viable cells or microbes.)
Test [11] is described as follows: HepG2 liver cancer cell viability effects, profiling panel, resazurin fluorescence, 24 h, PK04 Diversity Set (AID 1172). Note: test concentration not given here. Particulars: higher = more signal.
A short description of test [12]: basal S. cerevisiae growth modulation, no modifier, primary screen, OD600, strain BY4716, 24 h, basal condition (AID 1173). As to conditions: OD600, 24 h, higher = more signal, called active from +8 up or from −8 down.
Test [13] is described as follows: MM1S myeloma cell viability, profiling panel, resazurin fluorescence, basal, 24 h, PK04 Diversity Set (AID 1174).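 Note: MM1S multiple myeloma cell line; test concentration not given here.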 Particulars: higher = more signal, called active from +8 up or from −8 down.
Test [14] has as its target Dihydroorotate dehydrogenase (quinone), mitochondrial (Plasmodium falciparum (isolate 3D7)) (UniProt Q08210). As to the kind of experiment: PfDHODH enzyme inhibitors, primary screen, biochemical, C-terminal His tag, absorbance 600 nm (AID 1175).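 Note: recombinant parasite enzyme with a five histidine tag at its C terminus; test concentration not given here.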 As to conditions: DCIP absorbance 600 nm, higher = more signal, called active from +8 up or from −8 down.
The nature of test [15]: P. aeruginosa biofilm formation inhibitors, primary screen, strain PAO1, LB-PBS medium, absorbance 600 nm (AID 1176). Note: test concentration not given here. Particulars: P. aeruginosa PAO1 growth/biofilm, A600, 12 h; higher = more signal.
Test [16] is described as follows: S. cerevisiae RM11-1a growth modifiers, primary screen, strain RM11-1a, OD600, basal, 24 h (AID 1177).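 Note: cultures grown under basal conditions with no added stressor; test concentration not given here.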 Particulars: OD600, 24 h, higher = more signal, called active from +8 up or from −8 down.
The nature of test [17]: E. coli acrAB mutant growth effects, primary screen, E. coli filamentation inducers, strain DRC39, OD650, 24 h (AID 1178).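 Note: growth measured as culture turbidity by optical density at 650 nm; test concentration not given here.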 As to conditions: higher = more signal, called active from +8 up or from −8 down.
The nature of test [18]: E. coli acrAB mutant growth effects, primary screen, E. coli filamentation inducers, strain DRC39, OD650, 48 h (AID 1179).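 Note: screen aims at cell division blockers that make cells filament.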 Particulars: E. coli DRC39 delta-acrAB growth, higher = more signal, called active from +8 up or from −8 down.
Test [19] in a line: RPMI8226 myeloma cell viability, profiling panel, resazurin fluorescence, basal, 24 h, PK04 Diversity Set (AID 1180).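 Note: RPMI8826 multiple myeloma cell line at 5000 cells per well; test concentration not given here.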 As to conditions: higher = more signal.
The target in test [20] is E3 ubiquitin-protein ligase XIAP (Homo sapiens) (UniProt P98170). As to the kind of experiment: XIAP binders, primary screen, biophysical, small-molecule microarray, fluorescence 635 nm (AID 1181).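 Note: score merges 667 nm emission and signal to noise over triplicate slides.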 As to conditions: small-molecule microarray binding, higher = more signal.
Sequence of E3 ubiquitin-protein ligase XIAP (Homo sapiens) (P98170 whole entry, looked up): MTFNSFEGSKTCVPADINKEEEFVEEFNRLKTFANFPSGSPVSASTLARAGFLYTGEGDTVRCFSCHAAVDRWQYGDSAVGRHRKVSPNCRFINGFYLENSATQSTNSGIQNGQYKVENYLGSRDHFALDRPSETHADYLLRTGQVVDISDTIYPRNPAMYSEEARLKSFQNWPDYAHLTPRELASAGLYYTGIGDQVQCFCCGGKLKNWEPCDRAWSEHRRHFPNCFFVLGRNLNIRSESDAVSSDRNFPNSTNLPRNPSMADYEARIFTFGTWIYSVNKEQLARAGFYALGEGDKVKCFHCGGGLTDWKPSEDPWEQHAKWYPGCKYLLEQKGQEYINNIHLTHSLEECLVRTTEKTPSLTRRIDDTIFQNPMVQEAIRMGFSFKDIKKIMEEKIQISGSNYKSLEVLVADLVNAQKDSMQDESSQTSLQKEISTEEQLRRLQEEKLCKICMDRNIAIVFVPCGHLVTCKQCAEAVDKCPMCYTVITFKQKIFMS

Sequence of Dihydroorotate dehydrogenase (quinone), mitochondrial (Plasmodium falciparum (isolate 3D7)) (Q08210 whole entry, looked up): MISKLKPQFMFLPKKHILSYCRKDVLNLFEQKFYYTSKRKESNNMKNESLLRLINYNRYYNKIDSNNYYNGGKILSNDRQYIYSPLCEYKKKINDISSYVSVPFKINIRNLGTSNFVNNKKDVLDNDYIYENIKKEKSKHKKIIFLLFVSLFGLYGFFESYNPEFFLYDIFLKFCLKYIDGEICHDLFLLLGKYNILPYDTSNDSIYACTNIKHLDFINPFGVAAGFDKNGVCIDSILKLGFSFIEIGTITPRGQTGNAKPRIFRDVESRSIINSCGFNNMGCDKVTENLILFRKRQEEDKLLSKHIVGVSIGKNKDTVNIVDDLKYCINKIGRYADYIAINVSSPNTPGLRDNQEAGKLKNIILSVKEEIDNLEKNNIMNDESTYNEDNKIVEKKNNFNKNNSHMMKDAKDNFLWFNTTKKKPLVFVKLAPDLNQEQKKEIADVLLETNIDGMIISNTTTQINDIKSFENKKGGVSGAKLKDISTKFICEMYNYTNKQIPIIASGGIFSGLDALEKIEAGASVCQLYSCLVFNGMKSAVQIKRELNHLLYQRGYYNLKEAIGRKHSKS

For `O=C1OCCC=C[C@H]2OC34C=CCN(c5ccc(Cl)cc5)C(=O)[C@H]3N(CCCCCO)C(=O)[C@@H]4C12` (stereo not given in full), the z-score was 0.657 in test [1]; 0.0279 in test [2]; 1.11 in test [3]; 1.54 in test [4]; -0.579 in test [5]; 0.989 in test [6]. For the same molecule, the z-score in test [7] is 1.14 (inactive); in test [8], 0.211; in test [9], 0.0628; in test [10] it was 1.03 (inactive); in [11], 1.25; in test [12] it was -0.508 (inactive). Further, the z-score in test [13] is 0.89 (inactive); in test [15], -0.525 (inactive); in test [16], -0.429 (inactive); in test [17], 1.68 (inactive); in test [18], 1.83 (inactive); in [19] it was 0.599. The composite z-score is -0.417 (inactive) in [14] and 0.23 in [20].

With `COC(=O)C1(Cc2ccccc2)C=C2C(=C(C(C)C)C(=O)C2C)CN1` (stereo not given), the z-score in [1] was -0.859; in test [2], 0.575; in test [3], -1.75; in test [4] it was -1.89; in test [5], -1.53; in test [6], -1. Besides, the z-score in test [7] was -1.76 (inactive); in [8], 0.838; in test [9] it was 0.0816; in test [10], -1.33 (inactive); in test [11], -0.88; in test [12] it was 0.736 (inactive). Also, the z-score is -2.2 (inactive) in test [13]; 1.35 (inactive) in [15]; 0.905 (inactive) in test [16]; -0.999 (inactive) in test [17]; -0.927 (inactive) in [18]; -1.59 in test [19]. Also, the composite z-score is -1.72 (inactive) in test [14] and 0.0493 in [20].

Take `O=C1O[C@@H](c2ccccc2)[C@@H](c2ccccc2)N2[C@@H](c3ccccc3OCCO)[C@]3(C(=O)Nc4ccc(C#CC5=CCCCC5)cc43)[C@@H](C(=O)NC[C@H](O)c3ccccc3)[C@H]12`: the z-score was -1.37 in test [1]; 1.68 in test [2]; -3.07 in [3]; -3.25 in test [4]; -4.07 in [5]; -2.4 in [6]. Further, the z-score in test [7] is 2.81 (inactive); in [8], -0.664; in [9] it was -2; in test [10] it was -1.46 (inactive); in [11] it was -1.33; in [12], 0.961 (inactive). Besides, the z-score was -7.07 (inactive) in test [13]; 0.787 (inactive) in test [15]; 0.979 (inactive) in test [16]; -0.0029 (inactive) in [17]; -0.208 (inactive) in [18]; -5.79 in test [19]. For the same molecule, the composite z-score in test [14] is 0.578 (inactive); in [20], -0.16.

On to `COCCCNC(=O)[C@]1(Cc2ccccc2CN=[N+]=[N-])N=C(c2ccc(OCCCO)cc2)O[C@@H]1c1ccccc1`, for which the z-score in [1] is -1.36; in [2] it was 0.503; in test [3], -0.79; in [4] it was -2.62; in [5], -4.24; in test [6], -0.194. The z-score in test [7] was 0.48 (inactive); in [8], -1.15; in test [9], -1.11; in test [10] it was 0.28 (inactive); in [11], 1.27; in [12], -0.682 (inactive). In addition, the z-score is -1.48 (inactive) in test [13]; -0.441 (inactive) in test [15]; 0.916 (inactive) in test [16]; 1.18 (inactive) in test [17]; 0.422 (inactive) in test [18]; -3.11 in [19]. The composite z-score in test [14] is 0.633 (inactive); in test [20] it was 0.216.

With `COC(=O)[C@@]1(Cc2ccccc2)[C@H]2c3cc(C(=O)N4CCCC4)[nH]c3C[C@H]2CN1C(=O)c1ccccc1`, the z-score in test [1] was -1.12; in test [2], 0.904; in test [3] it was -0.585; in test [4] it was 0.277; in [5], -1.17; in test [6], 0.288. Besides, the z-score in test [7] was -1.17 (inactive); in test [8] it was -0.786; in test [9], -0.28; in [10], 0.412 (inactive); in test [11], -0.6; in test [12], 0.146 (inactive). Also, the z-score in test [13] was -0.89 (inactive); in [15], 0.026 (inactive); in [16], 0.198 (inactive); in test [17], -0.79 (inactive); in test [18] it was -0.548 (inactive); in test [19], -0.183. Moreover, the composite z-score in test [14] was -0.171 (inactive); in test [20], -0.247.

Turning to `C=CC[C@]12N=C(c3ccc(OCCCO)cc3)O[C@H]1c1ccccc1N(C)C2=O`, the z-score in [1] was -1.3; in test [2] it was 0.614; in test [3] it was -0.593; in test [4] it was -1.14; in [5], -3.83; in test [6] it was 0.422. In addition, the z-score in [7] is -0.427 (inactive); in test [8], -1.17; in test [9], 0.203; in [10] it was -1.12 (inactive); in test [11], -0.782; in test [12], -1.62 (inactive). The z-score in [13] is -1.54 (inactive); in test [15], 0.345 (inactive); in test [16], 1.27 (inactive); in test [17] it was 0.105 (inactive); in test [18], -0.487 (inactive); in test [19], -1.28. In addition, the composite z-score in test [14] is 0.582 (inactive); in [20], -0.031.

Consider `CCCCN1CC=CC23O[C@@H]4C=CCOC(=O)[C@@H]4[C@H]2C(=O)N(C(C)CO)[C@@H]3C1=O` (stereo not given in full), for which the z-score was -0.406 in [1]; 0.434 in test [2]; -0.208 in test [3]; 0.638 in [4]; 0.0934 in test [5]; -1.02 in test [6]. The z-score in test [7] was -1.98 (inactive); in test [8], -0.768; in test [9], -0.0859; in test [10] it was -0.384 (inactive); in test [11], -0.0023; in [12], 0.15 (inactive). In addition, the z-score was -0.536 (inactive) in test [13]; -0.456 (inactive) in test [15]; -0.938 (inactive) in [16]; -0.338 (inactive) in test [17]; -0.478 (inactive) in test [18]; -0.784 in [19]. The composite z-score in [14] is -1.49 (inactive); in test [20] it was -0.0525.

As to `COCCCNC(=O)[C@@H]1c2ccccc2C(=O)N(Cc2ccccc2C(F)(F)F)[C@H]1c1ccc(CO)cc1`, the z-score was 2.1 in test [1]; 1.29 in test [2]; 1 in test [3]; 0.7 in [4]; 0.237 in [5]; 2.55 in test [6]. The z-score was -0.0216 (inactive) in [7]; -0.213 in test [8]; 0.872 in [9]; 1.8 (inactive) in [10]; 0.816 in test [11]; -0.756 (inactive) in [12]. In addition, the z-score in [13] is 1.51 (inactive); in [15] it was -0.727 (inactive); in test [16], 0.186 (inactive); in test [17] it was 0.414 (inactive); in [18], 0.0948 (inactive); in [19], 1.48. Further, the composite z-score is -0.955 (inactive) in test [14] and -0.138 in [20].

In the case of `C=C(COC)/C(=C/C[C@@H](OC(=O)c1ccncc1)c1cccc(OCCO)c1)c1cnc2ccccc2c1`, the z-score was 0.0954 in test [1]; 0.542 in test [2]; -1.03 in test [3]; -2.17 in [4]; -0.307 in [5]; 0.862 in [6]. Also, the z-score in test [7] is -1.76 (inactive); in test [8], 0.187; in test [9], 0.276; in test [10], -0.634 (inactive); in test [11], -0.464; in [12], -17.3 (active). The z-score was -0.835 (inactive) in [13]; 1.17 (inactive) in [15]; -5.29 (inactive) in [16]; -0.451 (inactive) in [17]; -0.318 (inactive) in test [18]; -0.526 in test [19]. Also, the composite z-score was -6.7 (inactive) in [14] and 0.594 in [20].
